Reference: the supplement of paper PMC10849652
About 8,800 targets were measured; listed, in parts, are those with a hit and a random draw of the rest. About 0.5% of all pairs of compound and target were hits. A number with no mark means an inactive call.

Experiments:
Experiment in all cases: log2 fold change, soluble protein after heating vs DMSO (PISA); higher = thermal stabilisation; K562 lysate, 10 uM; active = over 0.2 and 3.5 SD of the protein, either way, in both replicates (recomputed)
vemurafenib = compound: CCCS(=O)(=O)Nc1ccc(F)c(C(=O)c2c[nH]c3ncc(-c4ccc(Cl)cc4)cc23)c1F [vemurafenib]
In short: (§1)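 Quantification was by TMTpro 16plex LC-MS/MS with equalised channel sums, applied to the supernatant after 21,000xg for 90 min. Samples were crude K562 extract at 1 mg/mL protein in PBS pH 7.4 with 1 mM MgCl2, treated with 10 μM compound for 30 min, heated for 3 min across 48°C-58°C, pooled and brought to 0.5% NP-40 at 4°C. Values are log-two fold changes in thermal stability relative to solvent controls, from duplicates.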

[1] = compound: CCCS(=O)(=O)Nc1ccc(F)c(C(=O)c2c[nH]c3ncc(Cl)cc23)c1F
In short: as §1

barasertib = compound: CCN(CCCOc1ccc2c(Nc3cc(CC(=O)Nc4cccc(F)c4)[nH]n3)ncnc2c1)CCOP(=O)(O)O [barasertib]
In short: as §1

[2] = compound: CC[C@@H]1C(=O)N(C)c2cnc(Nc3ccc(C(=O)NC4CCN(C)CC4)cc3OC)nc2N1C1CCCC1
In short: as §1

volasertib = compound: CC[C@@H]1C(=O)N(C)c2cnc(Nc3ccc(C(=O)N[C@H]4CC[C@H](N5CCN(CC6CC6)CC5)CC4)cc3OC)nc2N1C(C)C [volasertib]
In short: as §1

[3] = compound: CCn1c(C(=O)N(C2CC2)C2CC2)cc2c3c(ncn3C)c(Nc3cc(C)n(C)n3)nc21
In short: as §1

[4] = compound: CCn1cc(-c2ccnc3[nH]c(-c4cccc(CN(C)C)c4)cc23)c(-c2ccc(NC(=O)N(C)C)cc2)n1
In short: as §1

[5] = compound: CN1CCC(CNc2ccc3ncc(-c4cccc(OC(F)(F)F)c4)n3n2)CC1
In short: as §1

saracatinib = compound: CN1CCN(CCOc2cc(OC3CCOCC3)c3c(Nc4c(Cl)ccc5c4OCO5)ncnc3c2)CC1 [saracatinib]
In short: as §1

sotrastaurin = compound: CN1CCN(c2nc(C3=C(c4c[nH]c5ccccc45)C(=O)NC3=O)c3ccccc3n2)CC1 [sotrastaurin]
In short: as §1

Chain of UniProt O15243 (O15243 whole entry, looked up): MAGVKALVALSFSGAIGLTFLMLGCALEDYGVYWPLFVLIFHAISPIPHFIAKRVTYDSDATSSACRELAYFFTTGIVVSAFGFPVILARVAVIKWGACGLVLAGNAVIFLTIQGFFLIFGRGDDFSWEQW
Chain of UniProt Q9Y4F3 (Q9Y4F3 whole entry, looked up): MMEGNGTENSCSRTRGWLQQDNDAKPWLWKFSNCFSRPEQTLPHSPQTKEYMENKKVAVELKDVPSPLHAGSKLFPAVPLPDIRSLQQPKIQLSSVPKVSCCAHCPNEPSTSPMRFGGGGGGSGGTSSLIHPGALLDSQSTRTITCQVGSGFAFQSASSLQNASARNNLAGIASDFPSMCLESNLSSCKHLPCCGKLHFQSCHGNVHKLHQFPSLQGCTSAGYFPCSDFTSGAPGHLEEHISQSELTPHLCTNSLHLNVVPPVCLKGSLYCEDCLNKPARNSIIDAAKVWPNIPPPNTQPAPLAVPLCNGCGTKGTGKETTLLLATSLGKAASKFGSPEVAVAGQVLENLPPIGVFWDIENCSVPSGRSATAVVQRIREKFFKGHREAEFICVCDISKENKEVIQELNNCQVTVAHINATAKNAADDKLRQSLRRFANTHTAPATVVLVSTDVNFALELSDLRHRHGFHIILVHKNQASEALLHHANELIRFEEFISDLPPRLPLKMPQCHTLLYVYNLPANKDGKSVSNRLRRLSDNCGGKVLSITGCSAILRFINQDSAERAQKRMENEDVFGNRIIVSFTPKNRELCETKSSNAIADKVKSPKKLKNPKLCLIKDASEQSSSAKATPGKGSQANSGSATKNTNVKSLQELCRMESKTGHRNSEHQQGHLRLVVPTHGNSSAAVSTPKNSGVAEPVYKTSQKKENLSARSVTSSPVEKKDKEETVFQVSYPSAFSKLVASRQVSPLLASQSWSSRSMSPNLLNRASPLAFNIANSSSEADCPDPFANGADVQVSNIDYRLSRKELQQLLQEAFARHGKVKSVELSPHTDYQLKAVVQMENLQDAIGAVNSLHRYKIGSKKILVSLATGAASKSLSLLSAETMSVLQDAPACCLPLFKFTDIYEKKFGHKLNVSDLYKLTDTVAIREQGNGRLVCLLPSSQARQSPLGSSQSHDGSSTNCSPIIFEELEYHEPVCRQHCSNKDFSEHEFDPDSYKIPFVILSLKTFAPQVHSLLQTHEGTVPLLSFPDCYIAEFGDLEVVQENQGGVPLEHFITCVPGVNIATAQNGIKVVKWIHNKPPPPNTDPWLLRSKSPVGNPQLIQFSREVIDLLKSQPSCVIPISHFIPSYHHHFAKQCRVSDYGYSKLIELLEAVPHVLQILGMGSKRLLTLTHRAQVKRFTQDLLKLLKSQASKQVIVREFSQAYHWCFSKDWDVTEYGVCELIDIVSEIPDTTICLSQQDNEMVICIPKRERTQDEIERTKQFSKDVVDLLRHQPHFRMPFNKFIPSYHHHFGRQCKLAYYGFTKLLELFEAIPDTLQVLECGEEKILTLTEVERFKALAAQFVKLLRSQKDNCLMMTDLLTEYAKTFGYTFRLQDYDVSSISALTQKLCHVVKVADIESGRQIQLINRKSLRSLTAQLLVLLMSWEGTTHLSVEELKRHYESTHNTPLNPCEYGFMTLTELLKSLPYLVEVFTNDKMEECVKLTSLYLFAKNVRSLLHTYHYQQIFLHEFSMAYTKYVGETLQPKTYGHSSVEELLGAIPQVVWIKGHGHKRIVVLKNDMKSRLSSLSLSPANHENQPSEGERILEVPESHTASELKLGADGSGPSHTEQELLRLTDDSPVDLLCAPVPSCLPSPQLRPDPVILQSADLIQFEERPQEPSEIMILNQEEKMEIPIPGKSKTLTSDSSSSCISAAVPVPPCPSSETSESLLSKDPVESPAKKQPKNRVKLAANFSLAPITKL
Chain of UniProt Q9UBG0 (Q9UBG0 whole entry, looked up): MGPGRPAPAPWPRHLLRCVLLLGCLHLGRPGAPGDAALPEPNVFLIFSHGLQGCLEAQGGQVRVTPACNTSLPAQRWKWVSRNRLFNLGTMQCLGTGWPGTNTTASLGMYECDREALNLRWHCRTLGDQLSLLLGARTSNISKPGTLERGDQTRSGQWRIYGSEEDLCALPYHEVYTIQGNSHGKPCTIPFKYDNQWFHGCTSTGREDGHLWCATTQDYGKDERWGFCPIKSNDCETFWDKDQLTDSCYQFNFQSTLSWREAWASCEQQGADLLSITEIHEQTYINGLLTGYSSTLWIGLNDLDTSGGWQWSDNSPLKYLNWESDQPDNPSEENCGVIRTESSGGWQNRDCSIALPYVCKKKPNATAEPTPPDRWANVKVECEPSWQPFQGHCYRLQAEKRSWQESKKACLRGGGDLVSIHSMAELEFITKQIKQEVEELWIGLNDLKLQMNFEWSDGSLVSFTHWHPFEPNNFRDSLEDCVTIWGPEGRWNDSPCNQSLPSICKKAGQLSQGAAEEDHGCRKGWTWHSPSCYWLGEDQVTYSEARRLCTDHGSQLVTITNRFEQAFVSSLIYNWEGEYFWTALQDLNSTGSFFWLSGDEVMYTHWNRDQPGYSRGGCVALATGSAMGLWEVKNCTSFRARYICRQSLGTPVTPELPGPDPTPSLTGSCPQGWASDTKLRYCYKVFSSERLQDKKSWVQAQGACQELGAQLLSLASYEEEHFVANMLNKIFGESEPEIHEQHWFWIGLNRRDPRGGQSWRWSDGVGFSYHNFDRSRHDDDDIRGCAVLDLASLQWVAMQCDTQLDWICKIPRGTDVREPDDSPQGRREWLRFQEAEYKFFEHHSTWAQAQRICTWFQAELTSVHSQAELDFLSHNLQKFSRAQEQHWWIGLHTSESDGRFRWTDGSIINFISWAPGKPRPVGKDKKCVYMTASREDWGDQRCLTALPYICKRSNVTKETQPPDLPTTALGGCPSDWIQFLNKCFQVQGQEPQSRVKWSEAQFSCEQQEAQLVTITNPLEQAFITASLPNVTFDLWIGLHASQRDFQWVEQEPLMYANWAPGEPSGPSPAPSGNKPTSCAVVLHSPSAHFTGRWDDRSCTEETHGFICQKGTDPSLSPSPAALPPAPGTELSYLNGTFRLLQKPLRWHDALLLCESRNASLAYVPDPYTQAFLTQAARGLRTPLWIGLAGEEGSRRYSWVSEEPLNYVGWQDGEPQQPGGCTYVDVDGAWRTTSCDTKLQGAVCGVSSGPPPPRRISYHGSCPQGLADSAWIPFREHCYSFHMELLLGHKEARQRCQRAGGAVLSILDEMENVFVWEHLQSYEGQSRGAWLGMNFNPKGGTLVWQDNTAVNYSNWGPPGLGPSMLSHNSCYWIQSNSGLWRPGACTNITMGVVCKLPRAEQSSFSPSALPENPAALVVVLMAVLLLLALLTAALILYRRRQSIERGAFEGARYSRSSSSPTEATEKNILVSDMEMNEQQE
Chain of UniProt Q9BPZ7 (Q9BPZ7 whole entry, looked up): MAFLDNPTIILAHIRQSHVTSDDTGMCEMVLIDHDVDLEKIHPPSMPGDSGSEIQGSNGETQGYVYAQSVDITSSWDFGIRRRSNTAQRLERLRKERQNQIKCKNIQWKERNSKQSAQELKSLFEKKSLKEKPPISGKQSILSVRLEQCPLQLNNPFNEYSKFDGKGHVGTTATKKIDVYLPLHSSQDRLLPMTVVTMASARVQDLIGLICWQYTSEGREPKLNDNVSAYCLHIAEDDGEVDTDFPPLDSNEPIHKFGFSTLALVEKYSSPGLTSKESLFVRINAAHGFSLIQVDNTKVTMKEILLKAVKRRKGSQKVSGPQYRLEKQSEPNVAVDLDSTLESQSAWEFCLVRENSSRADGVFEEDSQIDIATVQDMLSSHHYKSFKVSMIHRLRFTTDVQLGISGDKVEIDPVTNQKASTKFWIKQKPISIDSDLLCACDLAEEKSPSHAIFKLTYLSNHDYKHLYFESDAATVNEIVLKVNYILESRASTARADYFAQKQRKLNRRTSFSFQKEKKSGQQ
Chain of UniProt Q9H204 (Q9H204 whole entry, looked up): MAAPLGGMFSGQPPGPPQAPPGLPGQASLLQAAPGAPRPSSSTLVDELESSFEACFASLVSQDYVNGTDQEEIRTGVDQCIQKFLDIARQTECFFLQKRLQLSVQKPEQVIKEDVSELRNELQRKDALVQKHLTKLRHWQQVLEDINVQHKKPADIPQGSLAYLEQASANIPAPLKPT
Chain of UniProt Q08380 (Q08380 whole entry, looked up): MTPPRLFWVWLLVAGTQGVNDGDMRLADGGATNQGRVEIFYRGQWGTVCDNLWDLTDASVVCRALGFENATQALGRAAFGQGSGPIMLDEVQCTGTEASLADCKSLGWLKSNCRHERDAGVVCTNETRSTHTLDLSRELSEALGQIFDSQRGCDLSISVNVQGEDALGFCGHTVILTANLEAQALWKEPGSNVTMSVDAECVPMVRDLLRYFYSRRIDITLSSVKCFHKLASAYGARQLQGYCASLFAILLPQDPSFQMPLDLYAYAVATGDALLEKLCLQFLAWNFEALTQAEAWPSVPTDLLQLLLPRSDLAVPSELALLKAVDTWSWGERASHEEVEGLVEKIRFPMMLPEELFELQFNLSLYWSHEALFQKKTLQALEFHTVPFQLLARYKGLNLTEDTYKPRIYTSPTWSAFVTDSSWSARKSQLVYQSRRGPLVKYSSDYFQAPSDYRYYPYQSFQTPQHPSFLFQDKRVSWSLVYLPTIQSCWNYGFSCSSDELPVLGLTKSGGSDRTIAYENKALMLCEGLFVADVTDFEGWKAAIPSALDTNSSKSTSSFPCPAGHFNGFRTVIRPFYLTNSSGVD
Chain of UniProt Q15013 (Q15013 whole entry, looked up): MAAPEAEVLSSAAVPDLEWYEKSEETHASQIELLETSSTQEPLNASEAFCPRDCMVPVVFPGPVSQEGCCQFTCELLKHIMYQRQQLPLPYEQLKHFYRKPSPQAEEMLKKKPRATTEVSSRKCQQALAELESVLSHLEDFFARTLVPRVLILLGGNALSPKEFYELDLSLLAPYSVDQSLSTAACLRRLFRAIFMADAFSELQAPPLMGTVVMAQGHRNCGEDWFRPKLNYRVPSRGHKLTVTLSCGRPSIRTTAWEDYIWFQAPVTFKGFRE

Target | log2 fold change (vemurafenib) | log2 fold change [1] | log2 fold change (barasertib) | log2 fold change [2] | log2 fold change (volasertib) | log2 fold change [3] | log2 fold change [4] | log2 fold change [5] | log2 fold change (saracatinib) | log2 fold change (sotrastaurin)
MAD2L1BP isoform 3 (UniProt Q15013) | 0.003 | 0.009 | 0.054 | -0.076 | -0.042 | 0.022 | 0 | 0.03 | 0.021 | 0.01
MLST8 (UniProt Q9BVC4) | 0.025 | 0.029 | 0.074 | 0.026 | -0.009 | 0.023 | -0.03 | 0.012 | 0.075 | -0.045
MITD1 (UniProt Q8WV92) | 0.044 | 0.001 | 0.057 | 0.013 | -0.07 | -0.031 | -0.269 | -0.163 | 0.024 | 0.039
MED17 (UniProt Q9NVC6) | 0.028 | 0.007 | 0.004 | -0.023 | -0.02 | 0.002 | -0.037 | 0.013 | 0.01 | 0.031
MPDZ (UniProt O75970) | 0.059 | 0.03 | – | 0 | -0.026 | -0.115 | 0.129 | -0.017 | 0.088 | 0.209
MAP11 (UniProt Q8WVR3) | -0.032 | 0.044 | 0.07 | 0.129 | -0.079 | 0.086 | 0.049 | 0.06 | 0.033 | -0.039
LSM11 (UniProt P83369) | 0.077 | – | – | 0.06 | – | – | 0.115 | 0.212 | 0.076 | -0.085
KIF21A (UniProt H0YI78) | – | 0.017 | -0.198 | – | -0.008 | – | – | – | -0.151 | –
MCUB (UniProt Q9NWR8) | – | -0.175 | 0.156 | – | -0.041 | -0.222 | 0 | -0.054 | -0.096 | -0.008
MED25 isoform 3 (UniProt Q71SY5) | – | 0.018 | 0.034 | -0.256 (active) | -0.032 | -0.046 | 0.013 | -0.056 | 0.032 | 0.083
MOCS3 (UniProt O95396) | -0.12 | – | -0.018 | -0.038 | – | 0.037 | -0.273 | 0.264 | 0.06 | 0.11
LEPROT (UniProt O15243) | – | 0.112 | 0.042 | 0.144 | 0.102 | -0.086 | -0.043 | -0.02 | – | -0.009
LRP1 (UniProt Q07954) | 0.15 | -0.072 | – | -0.163 | 0.004 | – | – | – | – | -0.043
MBTPS1 (UniProt Q14703) | 0.247 | – | 0.199 | 0.034 | – | 0.003 | 0.211 | -0.185 | -0.031 | -0.014
MRC2 (UniProt Q9UBG0) | – | – | – | 0.205 | – | – | 0.053 | 0.124 | 0.301 | -0.054
MED28 (UniProt Q9H204) | – | -0.004 | – | – | 0.096 | 0.053 | -0.063 | 0.322 | -0.032 | -0.028
MAPK7 (UniProt Q13164) | – | 0.024 | – | 0.072 | -0.056 | – | -0.084 | -0.101 | – | -0.031
MAP3K4 isoform 2 (UniProt Q9Y6R4) | – | – | – | – | – | – | – | – | – | -0.004
MME (UniProt P08473) | – | -0.092 | -0.084 | – | 0.001 | 0.075 | -0.044 | 0.009 | -0.114 | 0.016
LRRC9 (UniProt Q6ZRR7) | -0.011 | – | – | -0.022 | – | – | -0.25 | 0.131 | – | 0.01
KIFC3 isoform 6 (UniProt Q9BVG8) | 0.052 | – | 0.025 | 0.409 | – | – | 0.284 | 0.256 | 0.005 | 0.028
KIF18B (UniProt Q86Y91) | – | 0.017 | – | 0.221 | -0.046 | – | – | – | 0.04 | 0.106

Target | log2 fold change (vemurafenib) | log2 fold change [1] | log2 fold change (barasertib) | log2 fold change [2] | log2 fold change (volasertib) | log2 fold change [3] | log2 fold change [4] | log2 fold change [5] | log2 fold change (saracatinib) | log2 fold change (sotrastaurin)
MAP4K4 isoform 6 (UniProt O95819) | – | 0.073 | 0.06 | 0.06 | -0.04 | -0.025 | – | – | 0.006 | –
MPP5 (UniProt Q8N3R9) | -0.029 | – | -0.058 | -0.011 | – | 0.042 | -0.084 | -0.038 | -0.04 | -0.006
MAP3K6 (UniProt O95382) | -0.006 | – | – | 0.164 | – | – | – | – | – | –
METTL21A (UniProt Q8WXB1) | – | 0.04 | 0.062 | – | -0.034 | -0.054 | -0.011 | 0.049 | 0.263 (active) | 0.04
MAPKAP1 (UniProt Q9BPZ7) | – | – | – | 0.031 | – | 0.005 | – | – | 0.057 | -0.045
MRPL22 (UniProt Q9NWU5) | – | 0.001 | – | – | -0.002 | -0.069 | -0.006 | -0.045 | – | -0.013
MRPL30 isoform 2 (UniProt Q8TCC3) | – | 0.002 | 0.002 | -0.068 | -0.013 | -0.027 | 0.563 (active) | -0.434 (active) | 0.01 | 0.016
LYN isoform 2 (UniProt P07948) | – | – | – | -0.077 | – | -0.075 | -0.031 | 0.024 | 0.353 | 0.074
MEX3A (UniProt A1L020) | -0.094 | – | – | – | – | 0.191 | – | – | 0.055 | –
MARF1 (UniProt Q9Y4F3) | -0.093 | – | 0.051 | -0.059 | – | 0.007 | -0.027 | -0.059 | 0.027 | 0
MAN2B2 (UniProt Q9Y2E5) | – | -0.028 | -0.047 | -0.013 | -0.006 | -0.022 | 0.648 (active) | -0.649 (active) | -0.053 | -0.024
LRRIQ1 (UniProt Q96JM4) | -0.023 | 0.02 | – | – | 0.015 | -0.015 | – | – | – | 0.027
MDM2 isoform 11 (UniProt Q00987) | -0.035 | – | -0.238 | – | – | -0.03 | 0.024 | -0.038 | – | 0.053
KRAS isoform 2 (UniProt P01116) | – | 0.019 | – | 0.156 | -0.125 | 0.077 | – | – | -0.06 | -0.013
KLC1 isoform 10 (UniProt Q07866) | – | – | 0.238 | 0.152 | – | – | – | – | – | –
MAPK12 (UniProt P53778) | 0.084 | – | -0.033 | 0.105 | – | -0.029 | 0.974 (active) | -0.169 | 0.023 | –
MRPL27 (UniProt Q9P0M9) | – | -0.051 | -0.01 | 0.076 | 0.017 | -0.006 | 0.926 (active) | -0.218 | 0.009 | 0.05
KRAS (UniProt P01116) | 0.061 | 0.019 | – | 0.019 | 0.063 | -0.053 | -0.278 (active) | 0.06 | 0.066 | 0.012
KRI1 (UniProt Q8N9T8) | -0.079 | – | -0.03 | 0.005 | – | 0.021 | -0.005 | -0.014 | 0 | 0.008
KIF2A isoform 2 (UniProt O00139) | – | – | – | – | – | – | 0.129 | 0.316 | – | –
LGALS3BP (UniProt Q08380) | -0.196 | 0.01 | – | 0.036 | 0.044 | – | 0.168 | 0 | 0.219 | -0.067
